NTR1 agonist: agonists of human NTR1, primary screen, imaging, U2OS cells, beta-arrestin-GFP, high content | activation, % at 20 µM | 330,000 compounds, 0.17% hits | NTR1-U2OS beta-arrestin-GFP spot imaging, agonist mode | Neurotensin receptor type 1 (Homo sapiens), P30989 | AID 493036, 2011;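 active = activation at or above 40% of the spot to cytoplasm intensity ratio, with at least 20 cells analyzed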;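 note: 0% = DMSO without peptide and 100% = 100 nM NTR1 peptide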
Mot1-301 SUMO: yeast Mot1-301 growth rescue at high temperature, primary screen, SUMOylation pathway inhibitor project, S. cerevisiae, ATP luminescence, 38.5C; S. cerevisiae Mot1-301 growth rescue; percent above DMSO median, 100 means doubled; growth rescue, % at 18.8 µM; 320,000 compounds, 1% hits; AID 2716, 2010;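 active = every valid replicate shows activation above 250% relative to neutral control wells; inactive = the rest, any valid replicate at or below 250%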;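 note: OY570 slx delta 5 strain wells were the positive control but not used for scaling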
H9c2 protect: cardioprotection against H2O2-induced cell death, primary screen, uHTS, H9c2 cells, ATPLite luminescence. protection from H2O2 cell death, % at 20 µM. 360,000 compounds, 0.63% hits. AID 588492, 2011. H9c2 cardiomyocytes, H2O2 injury protection, 2 h;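 active = compounds giving at least 50% protection of heart cells from peroxide-induced death in the single-dose screen, raw or plate-pattern-corrected value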;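 note: 0% = DMSO wells with peroxide and 100% = DMSO wells without peroxide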
AI-2 QS mod: Vibrio harveyi AI-2 quorum sensing modulators, primary screen, JMH597 strain, luminescence/OD600 ratio. Vibrio harveyi JMH597 AI-2 luminescence/OD600 ratio, 9 h; hits give low values; strain lacks LuxN and CqsS sensors; 0 = neutral-control median. activity change, % at 7.5 µM. 300,000 compounds, 0.4% hits. AID 2094, 2009; in the data active = activity change below about -75%, passing the limit was not always enough;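 note: luminescence divided by OD600 gain over 9 h not by final OD600 alone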
GRIN3A LBD mod: binders of NR3A ligand-binding domain, primary screen, biophysical, differential scanning fluorimetry, uHTS; Tm shift relative to glycine control, % at 25 µM; 340,000 compounds, 2.5% hits; NR3A LBD differential scanning fluorimetry, Tm shift; 0% = protein alone, 100% = glycine-bound protein; Glutamate receptor ionotropic, NMDA 3A (GRIN3A) ligand-binding domain;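 active = melting temperature shift of at least 10% of the positive control shift, at one fixed dose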
AHR activator: AHR activators, primary screen, cell-based, luminescence, luciferase reporter, human; Aryl hydrocarbon receptor (Homo sapiens), P35869; AHR-responsive luciferase reporter cells; activation, % at 5 µM; 320,000 compounds, 2.5% hits; in the data active = activation above about 47%;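 note: 0% = vehicle wells and 100% = reference agonist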
Target sequence (P35869 whole entry, looked up): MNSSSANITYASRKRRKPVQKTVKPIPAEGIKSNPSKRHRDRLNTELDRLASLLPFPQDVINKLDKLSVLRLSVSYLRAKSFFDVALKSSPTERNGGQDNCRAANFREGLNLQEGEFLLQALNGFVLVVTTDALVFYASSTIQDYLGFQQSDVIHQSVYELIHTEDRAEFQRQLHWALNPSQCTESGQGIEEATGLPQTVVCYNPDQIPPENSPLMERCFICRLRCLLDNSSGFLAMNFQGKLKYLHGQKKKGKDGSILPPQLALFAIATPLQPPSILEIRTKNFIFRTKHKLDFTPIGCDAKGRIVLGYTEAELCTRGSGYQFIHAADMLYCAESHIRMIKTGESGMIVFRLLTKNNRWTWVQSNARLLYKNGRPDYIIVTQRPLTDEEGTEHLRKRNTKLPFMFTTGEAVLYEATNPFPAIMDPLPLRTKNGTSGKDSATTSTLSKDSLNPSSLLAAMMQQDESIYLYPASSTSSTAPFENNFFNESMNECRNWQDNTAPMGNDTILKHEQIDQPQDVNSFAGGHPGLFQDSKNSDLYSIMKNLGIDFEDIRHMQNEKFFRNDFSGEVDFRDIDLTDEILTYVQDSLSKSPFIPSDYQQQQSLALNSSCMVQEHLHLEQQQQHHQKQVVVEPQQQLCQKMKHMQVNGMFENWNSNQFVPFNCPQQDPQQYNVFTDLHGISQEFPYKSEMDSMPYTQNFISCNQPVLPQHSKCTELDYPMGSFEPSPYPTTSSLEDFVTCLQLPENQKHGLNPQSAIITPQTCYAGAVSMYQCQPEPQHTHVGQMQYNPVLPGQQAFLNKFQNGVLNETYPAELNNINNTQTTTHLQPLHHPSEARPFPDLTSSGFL
* marks the source's active call; other numbers are inactive results. This is a sample that favours compounds with a hit; in the whole collection about 6.2% have one here.

CCOc1ccc(-n2c(O)c(/C=N/NC(=O)C3COc4ccccc4O3)c3ccccc3c2=O)cc1 (stereo not given) was read as NTR1 agonist 2.3, Mot1-301 SUMO 47.6, H9c2 protect 55.7*, AI-2 QS mod 7.4, GRIN3A LBD mod -1.4 and AHR activator -4.9.
Cc1ccc(/C=C/C(=O)N2CCc3ccccc3C2)cc1 was read as NTR1 agonist -0.4, Mot1-301 SUMO 35.7, H9c2 protect -10.9, AI-2 QS mod -34.4, GRIN3A LBD mod 0.4 and AHR activator 26.9.
Screening COc1ccccc1NC(=O)c1cc2ccccc2o/c1=N\O returned NTR1 agonist 22.4, Mot1-301 SUMO -7.7, H9c2 protect 17.5, AI-2 QS mod 17.6, GRIN3A LBD mod -7.4 and AHR activator 67.3*.
Screening CCCN(C)C[C@H]1OCc2cnnn2CCCC(=O)N([C@H](C)CO)C[C@@H]1C returned H9c2 protect 8.0.
O=C(Nc1ccc(-c2cn3ccsc3n2)cc1)C1COc2ccccc2O1 (stereo not given) was read as NTR1 agonist 6.7, Mot1-301 SUMO 7.8, H9c2 protect 10.8, AI-2 QS mod 10.6, GRIN3A LBD mod 24.1* and AHR activator 3.8.
For Cc1ccsc1/C=N/n1c(-c2ccco2)n[nH]c1=S the results were NTR1 agonist -0.9, Mot1-301 SUMO 3.6, H9c2 protect -4.8, AI-2 QS mod 15.4, GRIN3A LBD mod 2.0 and AHR activator 2.0.
Screening O=C(Nc1nccs1)c1c(O)c2c([nH]c1=O)CCCC2 returned NTR1 agonist 2.9, Mot1-301 SUMO 16.4, H9c2 protect -5.7, AI-2 QS mod 15.0, GRIN3A LBD mod 0.7 and AHR activator 3.3.
O=S(=O)(c1cnc[nH]1)N1CCN(C(c2ccc(F)cc2)c2ccc(F)cc2)CC1 was read as NTR1 agonist 2.9, Mot1-301 SUMO -9.4, H9c2 protect -3.1, AI-2 QS mod 31.9, GRIN3A LBD mod -3.4 and AHR activator 0.8.
For CCOc1ccc(/C=N/NC(=O)c2nnn(-c3nonc3N)c2CN2CCC(C)CC2)cc1 the results were NTR1 agonist 4.4, Mot1-301 SUMO -19.5, H9c2 protect -13.3, AI-2 QS mod 30.3, GRIN3A LBD mod 10.9* and AHR activator 2.8.
Screening O=C(CCN1C(=O)/C(=C/c2cccs2)SC1=S)Nc1ccc(C(=O)O)c(O)c1 returned NTR1 agonist 0.9, Mot1-301 SUMO 9.1, H9c2 protect -5.5, AI-2 QS mod 19.4, GRIN3A LBD mod 0.9 and AHR activator 0.7.
CC(=O)c1c(C)[nH]c(C(=O)Nc2nc(-c3ccc(-c4ccccc4)cc3)cs2)c1C was read as NTR1 agonist 36.6, Mot1-301 SUMO 303.7, H9c2 protect -0.8, AI-2 QS mod 12.3, GRIN3A LBD mod 11.0* and AHR activator 4.5.
COc1cc(OC)cc(-c2oc3cccnc3c2C#CCCO)c1 was read as NTR1 agonist 7.5, Mot1-301 SUMO 16.8, H9c2 protect 56.2*, AI-2 QS mod 1.8, GRIN3A LBD mod -0.3 and AHR activator -2.3.
For O=C(Nc1ccc(Cl)cc1)Nc1nc(-c2ccccc2)cs1 the results were NTR1 agonist 4.4, Mot1-301 SUMO -3.5, H9c2 protect -5.7, AI-2 QS mod 14.2, GRIN3A LBD mod 11.5* and AHR activator 11.5.
NC(=O)C1CCN(CC(=O)Nc2ccccc2C(=O)NC2CC2)CC1 was read as NTR1 agonist 4.5, Mot1-301 SUMO -10.2, H9c2 protect -3.3, GRIN3A LBD mod -0.2 and AHR activator -0.2.
COc1ccc(NC(=O)Nc2nc3ccccc3s2)cc1 was read as NTR1 agonist -1.1, Mot1-301 SUMO 4.2, H9c2 protect -7.5, AI-2 QS mod 9.5, GRIN3A LBD mod 28.3* and AHR activator 34.5.
`Cc1ccc(C(=O)N/N=C\C=C\c2ccccc2[N+](=O)[O-])cn1` gave NTR1 agonist -0.9, Mot1-301 SUMO 8.5, H9c2 protect 6.1, AI-2 QS mod 5.3, GRIN3A LBD mod 5.6 and AHR activator 58.9*.
For Cn1ccsc1=NC(=O)c1ccc(S(C)(=O)=O)cc1 the results were NTR1 agonist 0.4, Mot1-301 SUMO 28.1, H9c2 protect -1.4, AI-2 QS mod 31.7, GRIN3A LBD mod 1.4 and AHR activator -1.8.
`CC(=O)NCc1ccc(S(=O)(=O)N/N=C/c2ccc(Br)cc2)cc1` gave NTR1 agonist -1.4, Mot1-301 SUMO -3.7, H9c2 protect -1.6, AI-2 QS mod -40.4, GRIN3A LBD mod -1.1 and AHR activator 7.2.
For COc1ccc(/C=N/NC(=O)c2nnn(-c3nonc3N)c2CN(C)c2ccccc2)cc1 the results were NTR1 agonist 4.7, Mot1-301 SUMO -3.5, H9c2 protect 9.0, AI-2 QS mod 27.9, GRIN3A LBD mod 24.1* and AHR activator 0.4.
For Cc1ccc(S(=O)(=O)N2CCN(C(=O)COC(=O)CCOc3ccccc3)CC2)c(C)c1 the results were NTR1 agonist -0.1, Mot1-301 SUMO -0.5, H9c2 protect 0.4, GRIN3A LBD mod 1.6 and AHR activator 3.5.
`COc1ccc(NC(=O)Nc2nnc(-c3ccccc3SCc3ccccc3)s2)cc1` gave NTR1 agonist 1.2, Mot1-301 SUMO 1.8, H9c2 protect -3.3, AI-2 QS mod 9.1, GRIN3A LBD mod 21.8* and AHR activator 51.1*.
For COc1ccc(C)cc1NC(=O)/C=C/c1ccc(OC)c(S(=O)(=O)N2CCOCC2)c1 the results were NTR1 agonist 1.0, Mot1-301 SUMO -13.6, H9c2 protect 8.5, GRIN3A LBD mod 1.4 and AHR activator 2.2.
`CC(=O)n1cc([C@H]2C=C(C(N)=O)O[C@@H](OCc3ccc(CO)cc3)C2)c2ccccc21` gave NTR1 agonist 2.5, Mot1-301 SUMO -8.8, H9c2 protect 32.9, AI-2 QS mod 33.2, GRIN3A LBD mod 1.3 and AHR activator 73.3*.
Cc1csc(NC(=O)c2cc(C)nc3ccccc23)n1 was read as NTR1 agonist -1.2, Mot1-301 SUMO -7.4, H9c2 protect 3.7, AI-2 QS mod 4.1, GRIN3A LBD mod -1.1 and AHR activator 11.7.
CC(=O)Nc1ccc(S(=O)(=O)N2CCc3cc4c(cc3C2)OCCCO4)cc1 was read as NTR1 agonist 1.3, Mot1-301 SUMO -4.8, H9c2 protect -7.4, AI-2 QS mod 8.2, GRIN3A LBD mod 1.3 and AHR activator 3.8.
Screening COc1cc(NC(=O)c2c(OC)cccc2OC)ccc1NC(=O)c1cc2ccccc2o1 returned NTR1 agonist -0.1, Mot1-301 SUMO 135.4, H9c2 protect 54.0*, AI-2 QS mod -0.8, GRIN3A LBD mod -2.3 and AHR activator 71.8*.
Cc1cc(OC(=O)Nc2ccccc2)ccc1Cl was read as H9c2 protect -2.0.
CCOc1ccc(S(=O)(=O)N2CCCC(C(=O)N3CCCC3)C2)cc1 (stereo not given) was read as NTR1 agonist -0.5, Mot1-301 SUMO 11.5, H9c2 protect -1.5, AI-2 QS mod 29.0, GRIN3A LBD mod 1.8 and AHR activator -2.0.
